DSG3 Ab inh = inhibitors of pemphigus antibody binding to DSG3, primary screen, biochemical, bead-based, flow cytometry, scFv-GFP | hit rate 0.48% among 310,000 | Desmoglein-3 (Homo sapiens), P32926 | DSG3-coupled beads, scFv-anti-DSG3-GFP binding; stronger effect = lower value | binding (percent of control), % at 10 µM;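 active means binding more than 3 SD below its plate's average and above zero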
ADAM17 inh = ADAM17 inhibitors, primary screen, biochemical, QFRET; Disintegrin and metalloproteinase domain-containing protein 17 (Homo sapiens), P78536; recombinant ADAM17, EDANS/DABCYL FRET peptide cleavage; inhibition, % at 6.95 µM; hit rate 0.83% among 370,000; AID 720648, 2013;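 active means inhibition above the mean of compounds lying between control limits plus 3 SD, set per campaign, cut at about 8.5% in these data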
MPTP block = mitochondrial permeability transition pore inhibitors, primary screen, biochemical, isolated mouse mitochondria, absorbance; inhibition, % at 10 µM; hit rate 1.4% among 360,000; Ca2+ swelling absorbance, 30 min;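 active means inhibition of 50% or more, scaled per plate between neutral and stimulator controls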
ADAM10 inh = human ADAM10 inhibitors, primary screen, biochemical, QFRET, HTS. Disintegrin and metalloproteinase domain-containing protein 10 (Homo sapiens), O14672. recombinant ADAM10, EDANS/DABCYL FRET peptide cleavage, 3 h. inhibition, % at 7 µM. hit rate 0.62% among 370,000;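 active means inhibition above a per-campaign cutoff equal to the mean of compounds falling between control-based bounds plus 3 SD, cut at about 20% in these data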
KLK7 zymogen act = proKLK7 zymogen activators, primary screen, biochemical, fluorescence intensity. Kallikrein-7 (Homo sapiens), P49862. purified proKLK7, EDANS-DABCYL substrate fluorescence; 100% is mature enzyme control, 0% vehicle. activation, % at 7 µM. hit rate 0.9% among 370,000. AID 652039, 2013;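 active means activation above the mean of all tested compounds plus 3 SD, computed per campaign excluding outliers beyond control limits, cut at about 13% in these data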
Target sequence (P49862 whole entry, looked up): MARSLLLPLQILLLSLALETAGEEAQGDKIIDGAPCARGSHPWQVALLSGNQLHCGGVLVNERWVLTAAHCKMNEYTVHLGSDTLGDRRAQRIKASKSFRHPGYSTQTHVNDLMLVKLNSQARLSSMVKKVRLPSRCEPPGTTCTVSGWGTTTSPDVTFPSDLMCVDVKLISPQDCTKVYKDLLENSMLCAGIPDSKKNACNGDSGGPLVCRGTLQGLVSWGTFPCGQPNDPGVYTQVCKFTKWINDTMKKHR
rCAG binder = binders of r(CAG) RNA repeats, primary screen, biochemical, fluorescence; r(CAG) RNA repeat, TO-PRO-1 dye displacement fluorescence; inhibition, % at 3 µM; hit rate 1.3% among 370,000; AID 651821, 2012;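 active means inhibition above the plate cutoff, the mean of all test compounds on that plate plus 3 SD, cut at about 35% in these data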;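 further: higher means more dye released from RNA so lower well fluorescence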
rCAG binder conf = small molecules binding CAG repeat RNA – biochemical, fluorescence, confirmation; r(CAG) RNA repeat, TO-PRO-1 dye displacement fluorescence; hit rate 70% among 4,300; AID 652065, 2013; inhibition, % at 3 µM; shares compounds with rCAG binder;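 active means inhibition above a per-plate cutoff, the mean inhibition of sample wells plus 3 SD, cut at about 35% in these data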;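 further: loss of TO-PRO-1 fluorescence as compound displaces dye from 1x1 AA loop RNA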
DNA CAG counter = displacement of TO-PRO-1 from CAG DNA duplex, counter-screen for rCAG RNA repeat binder project, biochemical, fluorescence, TO-PRO-1 dye, d(CAG) DNA oligo. shares compounds with rCAG binder. d(CAG) DNA oligo TO-PRO-1 dye displacement. inhibition, % at 3 µM. hit rate 94% among 4,300. AID 652068, 2013;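 active means inhibition above its plate's cutoff, the mean test-well inhibition plus 3 SD, cut at about 4.8% in these data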;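 further: hits displace the dye from DNA and so lower well fluorescence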
dCAG dye DR = inhibitors of DNA CAG/GTC TO-PRO-1 complex, dose response, counter-screen for rCAG RNA repeat binder project, biochemical, fluorescence, TO-PRO-1 dye; shares compounds with rCAG binder; hit rate 20% among 250; DNA CAG/GTC duplex TO-PRO-1 dye displacement fluorescence; IC50, µM; in the data active means IC50 below about 10 µM
Numbers stand for hits; . = inactive; ? = inconclusive; / = no result given. In the library only some 4.7% were active in any assay of this set; here they are far more common.

SMILES	DSG3 Ab inh	ADAM17 inh	MPTP block	ADAM10 inh	KLK7 zymogen act	rCAG binder	rCAG binder conf	DNA CAG counter	others
N=C1/C(=C\c2ccc(-c3cc(Cl)cc(Cl)c3)o2)C(=O)N=C2SC=C(c3ccccc3)N12	.	.	.	.	.	37	38	22
O=S(=O)(CC1NCCc2ccccc21)NCc1ccc(F)cc1 (centres undefined)	/	.	/	.	.	.	/	/
COCCCNC(=O)CSc1nc2c(sc(=S)n2-c2cc(Cl)ccc2OC)c(=O)[nH]1	.	.	.	.	.	.	/	/
CCc1nnc(NS(=O)(=O)c2ccc(NC(=O)c3cc(Cl)ccc3OC)cc2)s1	.	.	.	.	.	75	71	33	dCAG dye DR=.
O=C(O)/C(=C\c1cccc([N+](=O)[O-])c1)c1ccc(S(=O)(=O)N2CCCCC2)s1	.	.	.	.	.	38	44	14
Cc1cc(C)c2nc(NNC(=O)c3ccc(S(=O)(=O)N4CCCCC4)cc3)sc2c1	.	.	.	.	.	55	38	15
O=C(NCC1CCN(C(=O)C(=O)c2cc3ccccc3o2)CC1)c1ccc2c(c1)OCCCO2	/	.	/	.	.	.	/	/
O=C(COC(=O)c1ccco1)NCCc1ccc(Cl)cc1	/	.	.	.	.	.	/	/
CCOc1ccc(NC(=O)/C(C#N)=C/c2cn(CC(=O)O)c3ccccc23)cc1	.	.	.	.	.	56	50	15
CC(C)[C@@H](C)/C=C/[C@@H](C)[C@H]1CC[C@@H]2[C@]1(C)CCC1[C@]23C=C[C@]2(C[C@@H](O)CC[C@]12C)N(c1ccc(Br)cn1)O3 (some centres undefined)	/	.	/	.	.	.	/	/
CC(C)(C)c1ccc(CC(=O)N2CCC2(C)C(=O)NS(=O)(=O)c2ccc(F)cc2F)cc1 (centres undefined)	/	.	.	.	.	41	.	6.1
N#Cc1c(-c2ccc(Cl)cc2)cc(-c2cccs2)nc1SCC(=O)O	.	.	.	.	.	66	62	25
CC1(C(=O)NS(=O)(=O)c2ccc(Cl)s2)CCN1C(=O)C1(c2ccc(Cl)cc2)CC1 (centres undefined)	/	.	.	.	.	54	49	14
S=C(NCc1ccccc1)NC1CCSc2ccccc21 (centres undefined)	.	.	.	.	.	53	.	.
O=C1CCCN1c1ccc(S(=O)(=O)NCCc2ccc(Cl)cc2)cc1	.	/	.	/	/	/	/	/
Cc1ccc(C)c(N2CCN(C(=O)Cc3c(C(=O)O)[nH]c4ccc(Cl)cc34)CC2)c1	.	.	.	.	.	57	64	25
O=C(Nc1sc2c(c1C(=O)O)CCCC2)c1ccc(Cl)cc1	.	.	.	.	.	69	50	14
O=C(O)/C(=C\c1ccc(Cl)c([N+](=O)[O-])c1)c1ccc(S(=O)(=O)N2CCCCC2)s1	.	.	.	.	.	38	68	29
CC(C)(C)C(=O)O[C@@H]1CCC[C@@]2(C(=O)N(Cc3ccccc3)c3ccccc32)[C@H]1NC(=O)CCc1ccccc1	/	.	/	.	.	.	/	/
CSc1nnc(NC(=O)c2nc(S(=O)(=O)Cc3cccc(C)c3)ncc2Cl)s1	.	.	.	.	.	37	.	4.5
COc1cc(/C=C/C(=O)Nc2ccc(S(=O)(=O)Nc3onc(C)c3C)cc2)cc(OC)c1OC	.	.	.	.	.	53	51	19
O=C(O)COc1ccccc1/C=C1\SC(=Nc2ccc(F)cc2)N(c2ccc(F)cc2)C1=O	.	.	.	.	.	40	65	24
CCCCCCCCN1C(=O)[C@H](CC(=O)NCc2cccc(C(F)(F)F)c2)C[C@@]2(C(=O)OC)CCCCC=C12	/	.	.	.	.	.	/	/
CCOc1ccc2ccccc2c1CNCCc1ccc(S(N)(=O)=O)cc1	.	.	.	.	.	.	/	/
CCc1ccc(OCC(=O)Nc2ccc(S(=O)(=O)Nc3cc(C)on3)cc2)c(Br)c1	/	.	.	.	.	78	74	28	dCAG dye DR=.
SMILES	DSG3 Ab inh	ADAM17 inh	MPTP block	ADAM10 inh	KLK7 zymogen act	rCAG binder	rCAG binder conf	DNA CAG counter	others
C[C@@H]1CN([C@@H](C)CO)C(=O)CCCn2cc(nn2)CO[C@H]1CN(C)S(C)(=O)=O	/	.	/	.	.	.	/	/
O=C(NC(c1ccccc1)c1ccsc1)C1CCN(Cc2ccc(Oc3ccccc3)cc2)CC1 (centres undefined)	/	.	.	.	.	.	/	/
COc1ccc(/C=C/C(=O)c2cc(Br)ccc2O)cc1OC	.	.	.	.	.	.	/	/
CCc1cc2ccccc2nc1SCC(=O)Nc1cc(OC)c(OC)cc1C(=O)O	.	.	.	.	.	53	45	13
Cc1ccc(S(=O)(=O)N(CC(=O)Nc2ccccc2C(=O)O)c2ccc(Cl)cc2)cc1	.	.	.	.	.	62	58	18
Cc1ccc(S(=O)(=O)N2[C@@H](c3ccc(C(C)(C)C)cc3)C(C(=O)O)=CC[C@H]2c2ccc(C(C)C)cc2)cc1	.	.	.	22	.	90	74	44
CCCCOC(=O)Nc1ccc(C(=O)OCCC)cc1	.	.	.	.	.	.	/	/
Cc1oc(-c2ccccc2)cc1C(=O)Nc1cccc(/C=C\C(=O)O)c1	.	.	.	.	.	41	.	5.7
CC1(C(=O)NS(=O)(=O)c2cccc(Cl)c2)CCN1C(=O)C1(c2ccc(Cl)cc2)CCC1 (centres undefined)	/	.	.	.	.	61	67	18
O=C(NNC(=O)C(c1ccccc1)c1ccccc1)c1ccccc1O	.	.	.	.	.	.	/	/
CCOc1ccc2nc(SCC(=O)c3ccc(C)s3)sc2c1	?	.	.	.	.	.	/	/

Assay outcomes (PubChem BioAssay)
